Assay results taken from PubChem BioAssay.

test: resazurin metabolic signal in HepG2 cells – cell-based, resazurin fluorescence, 24 h, PK04 Diversity Set, profiling panel (AID 1172); conditions: HepG2 viability, higher = more signal; further: test concentration not given here

Row | SMILES | z-score
1 | O=C1c2ccccc2[C@](Cc2ccccc2I)(C(=O)NCCN2CCOCC2)[C@H](c2ccc(CO)cc2)N1Cc1ccccc1 | -0.462
2 | CN(C)CCCCNC(=O)[C@H]1C[C@H]2C(=O)N3CCC[C@H]3C(=O)N2[C@H]1c1ccc(O)cc1 | 0.769
3 | C=C(CCCC)C(=O)CC[C@@H](OC(=O)c1ccccc1-c1ccccc1C(=O)O)c1cccc(OCCO)c1 | -0.269
4 | C=C(C(=O)CC[C@H](OC(=O)c1cccnc1)c1ccc(CO)o1)C(C)C | -0.499
5 | COc1ccc(C#Cc2ccc3c(c2)[C@]2(C(=O)N3)[C@H](C(=O)N3CCc4cc(OC)c(OC)cc4C3)[C@H]3C(=O)O[C@H](c4ccccc4)[C@H](c4ccccc4)N3[C@@H]2c2ccc(O)cc2)cc1 | -0.235
6 | [N-]=[N+]=NCc1ccccc1C[C@@]1(C(=O)N2CCCCC2)N=C(c2ccc(OCCCO)cc2)O[C@@H]1c1ccccc1N=[N+]=[N-] | 0.226
7 | C=C[C@@H](COC(C)=O)NS(=O)(=O)c1ccc(Br)cc1 | -1.44
8 | CCOC(=O)C[C@H]1[C@H](OC(=O)c2ccc(-c3ccccc3)cc2)[C@@H](NC(=O)c2ccc3ccccc3c2)c2cc(OCCCO)ccc2N1C(=O)c1ccc2ccccc2n1 | -0.138
9 | CC(C)(C)OC(=O)CC[C@]1(C(=O)NCCN2CCOCC2)N=C(c2ccc(OCCCO)cc2)O[C@H]1c1ccccc1 | -0.385
10 | C=CCOC(=O)[C@@H]1[C@H]2C(=O)O[C@H](c3ccccc3)[C@H](c3ccccc3)N2[C@H](c2ccc(OCCOC(=O)[C@H]3C[C@H]4C(=O)N[C@@H](CC(C)C)C(=O)N4[C@H]3c3ccc(O)cc3)cc2)[C@@]12C(=O)Nc1ccc(I)cc12 | 0.206
11 | O=C(CS)NCCCCCCNC(=O)[C@@H]1C[C@@H]2C(=O)N3CCC[C@H]3C(=O)N2[C@@H]1c1cccc(OCCO)c1 | -0.306
12 | COc1ccccc1CN1C(=O)c2ccccc2[C@@H](C(=O)NC(C)C)[C@@H]1c1ccc(CO)cc1 | 1.1
13 | C=CCOC(=O)[C@@H]1[C@H]2C(=O)O[C@H](c3ccccc3)[C@H](c3ccccc3)N2[C@H](c2ccc(OCCOC(=O)[C@H]3C[C@H]4C(=O)N[C@@H](CCCCNC(C)=O)C(=O)N4[C@H]3c3cccc(OCCO)c3)cc2)[C@@]12C(=O)Nc1ccc(I)cc12 | -0.299
14 | O=C1OCC=C[C@H]2OC34C=CCN(Cn5nnc6ccccc65)C(=O)[C@H]3N(CCCCCCO)C(=O)[C@@H]4[C@@H]12 (stereo not given in full) | -0.214
15 | COC(=O)Cn1c(C(=O)N2CCCC2)cc2c1C[C@H]1CN(C(=O)c3ccccc3)[C@@](Cc3ccc(F)cc3)(C(=O)OC)[C@@H]21 | 0.716
16 | COc1cc(OC)c(C(O)C2C=CC3C(=O)N(c4ccccc4)C(=O)C3N2Nc2ccc(C#N)cc2)cc1Br (stereo not given) | -0.99
17 | COc1ccc([Si](C)(C)[C@@H]2[C@@H](CC(=O)N3CCC[C@H]3CO)O[C@]3(C(=O)N(Cc4ccc(N5C(=O)c6cccc7cccc5c67)cc4)c4ccccc43)[C@H]2C)cc1 | -2.57
18 | CC=CC(O)C1C=CC2C(=O)N(c3ccccc3)C(=O)C2N1Nc1ccccc1 (stereo not given) | 0.965

Row | SMILES | z-score
19 | CC(C)C(=C=CC[C@@H](O)c1ccccc1OCCO)C[C@@H](O)COCc1ccccc1 | 0.669
20 | CC(C)(C)N1CC=CC23O[C@@H]4C=CCOC(=O)[C@@H]4[C@H]2C(=O)N(CCCO)[C@@H]3C1=O (stereo not given in full) | -0.922
21 | COc1c(C)cc(-c2cc3c(c(-c4ccccc4)n2)[Si](C(C)C)(C(C)C)OC3)cc1C | 0.0316
22 | Cc1ccc(S[C@]2(C(=O)NCC(C)C)CC(=O)N(Cc3ccccc3Cl)[C@@H]2c2ccc(CO)cc2I)cc1 | 0.0825
23 | O=C1O[C@@H](c2ccccc2)[C@@H](c2ccccc2)N2[C@@H](c3ccccc3OCCO)[C@]3(C(=O)Nc4ccc(C#CC5=CCCCC5)cc43)[C@@H](C(=O)NC[C@H](O)c3ccccc3)[C@H]12 | -1.33
24 | O=C(O)[C@H](Cc1ccccc1)n1cc(-c2ccccn2)nn1 | 0.535
25 | CC1CC/C=C\[C@H]2OC34C=CCN(CCN5CCOCC5)C(=O)[C@H]3N(CCO)C(=O)[C@@H]4C2C(=O)O1 (stereo not given in full) | 0.106
26 | CCOC(=O)C[C@H]1[C@H](OC(=O)c2ccc(-c3ccccc3)cc2)[C@@H](NC(=O)C2CCCCC2)c2cc(OCCCO)ccc2N1C(=O)c1ccccc1 | -0.755
27 | COCCCNC(=O)[C@@]1(Sc2ccc(C)cc2)CC(=O)N(Cc2cc(C(F)(F)F)cc(C(F)(F)F)c2)[C@@H]1c1ccc(CO)cc1 | -0.092
28 | CCCC[C@@H]1C[C@H]1[C@@H](NC(=O)c1cccnc1)c1ccc(-c2ccccc2)cc1 | 1.6
29 | O=C1O[C@@H](c2ccccc2)[C@@H](c2ccccc2)N2[C@@H](c3ccc(O)cc3)[C@]3(C(=O)Nc4ccc(C#CCCO)cc43)[C@@H](C(=O)Nc3nc4ccccc4s3)[C@H]12 | 0.43
30 | O=C(O)[C@]1(Cc2ccccc2)N=C(c2ccc(OCCCO)cc2)O[C@@H]1c1ccccc1 | 0.424
31 | Cc1ccc(S[C@]2(C(=O)NCc3ccccc3)CC(=O)N(C(C)C)[C@@H]2c2ccc(CO)cc2I)cc1 | 0.059
32 | Cc1ccc(C(C)CC(O)C2C=CC3C(=O)N(c4ccccc4)C(=O)C3N2Nc2ccc(C(C)C)cc2)o1 (stereo not given) | -1.32
33 | C=CC[C@]12N=C(c3ccc(OCCCO)cc3)O[C@H]1c1ccccc1N(C)C2=O | -0.782
34 | C=C(COC)/C(=C/C[C@@H](OC(=O)c1ccncc1)c1ccc(CO)o1)c1cnc2ccccc2c1 | 0.7
35 | O=C1NC(=O)C2C1C=CC(C(O)c1cc(C(F)(F)F)cc(C(F)(F)F)c1)N2Nc1ccc(Cl)cc1Cl (stereo not given) | -1.71
